This is a sample that favours compounds with a hit; in the whole collection about 17% have one here.
HT1080-NT tox: kills 2HG-producing HT-1080-NT fibrosarcoma cells; HT-1080-NT fibrosarcoma viability, CellTiter-Glo ATP luminescence, 48 h; Potency, µM (highest dose often 46.1 µM), hits mostly cytotoxic; 360,000 compounds, 1.6% hits;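 further: NT is the 2HG producing partner of a matched IDH1 knockdown line; nearly all actives have a fitted effect of over 55% in size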
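Luminescent CellTiter-Glo readout after 48 hours of compound exposure at 37 degrees C defined viability of HT-1080-NT cells. Activity was normalized to DMSO wells and cell-free media wells; concentration-response curves were fitted and assigned curve classes.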
HT1080 IDH1KD tx: toxicity to HT-1080 IDH1 knockdown cells (counter line); HT-1080 IDH1 knockdown viability, ATP luminescence, 48 h; Potency, µM (series often up to 46.1 µM), usual class: cytotoxic; 360,000 compounds, 2% hits; AID 686971
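Cytotoxicity counter-line: IDH1KD HT-1080, 48 h, CellTiter-Glo. Curves classed by r2, magnitude and activity.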
DT40 TDP1 CPT: DT40-hTDP1 cell growth loss with CPT. chicken DT40 Tdp1-/-;hTDP1 cells + 20 nM CPT, ATP luminescence, 48 h. Potency, µM (top dose mostly 46.2 µM), most hits filed as inhibitors. 420,000 compounds, 12% hits. AID 686979; further: nearly all actives have a fitted effect of over 55% in size
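Cell growth measured by CellTiter-Glo luminescence after a minimum 48 h, 37 C compound exposure with 20 nM CPT in Tdp1-knockout DT40 cells stably expressing hTDP1, seeded 400/well; qHTS titration format.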
HepG2 viability: HepG2 cytotoxicity, counter-screen for TGF-b inhibitors. HepG2 CAGA-GFP viability, ATP luminescence, 18 h. Potency, µM (doses to about 46.1 µM), hits mostly cytotoxic. 410,000 compounds, 0.76% hits
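HepG2 CAGA-GFP cells (1000/well, DMEM with 1% FBS) received compound, then TGF-beta at 500 pg/mL final, and were incubated 18 hours at 37 degrees C. Viability was read by CellTiter-Glo luminescence. Media-only wells were set as complete cell-killing and DMSO as no toxicity.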
TGFb SMAD3 inh: inhibitors of TGF-b signaling; 410,000 compounds, 1.2% hits; Potency, µM (titrated, usually from 46.1 µM), hits mostly inhibitors; HepG2 CAGA-GFP TGF-b/SMAD3 reporter, GFP fluorescence, 18 h; TGF-beta stimulated, 500 pg/mL final; further: nearly all actives have a fitted effect of over 65% in size
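Inhibition of TGF-beta-driven CAGA-GFP reporter expression in HEPG2 cells is measured by cellular GFP fluorescence after 18 h stimulation with 500 pg/mL recombinant TGF-beta in 1% FBS medium at 37 degrees C.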
DT40 TDP1 no CPT: qHTS for Inhibitors of human tyrosyl-DNA phosphodiesterase 1 (TDP1): qHTS in cells in absence of CPT; DT40 Tdp1-/- hTDP1 cells, no CPT, ATP luminescence, 48 h; Potency, µM (titrated, usually from 46.2 µM), hits mostly inhibitors; 420,000 compounds, 15% hits; AID 686978, 2013; further: nearly all actives have a fitted effect of over 55% in size
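Chicken DT40 Tdp1-/- cells stably complemented with human TDP1 were seeded at 400 cells/well with DMSO in place of 20 nM camptothecin. After compound pinning, cells grew at least 48 hr at 37 °C; viability read by CellTiter-Glo luminescence.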
Numbers stand for hits; [ ] = another dose, or the depositor's remark. The call rests on the fitted dose curve; in most records, active means well fitted curve in the direction sought with a large enough effect; inconclusive means small, poorly fitted or top-dose-only effect, or another doubt; inactive means no such curve, though single readings can be large; an effect the other way counts as inactive or inconclusive.

Screening CC(=C/c1ccc(C(C)C)cc1)/C=N/NC(=O)CSc1ccccn1 returned HT1080-NT tox inactive, HT1080 IDH1KD tx inactive, DT40 TDP1 CPT inconclusive, HepG2 viability inactive, TGFb SMAD3 inh inconclusive and DT40 TDP1 no CPT inconclusive.
Screening O=C(Nc1ccccc1F)C(Cc1ccccc1)N1Cc2ccccc2C1=O (centres undefined) returned DT40 TDP1 CPT inactive, HepG2 viability inactive, TGFb SMAD3 inh inactive and DT40 TDP1 no CPT inactive.
For O=C(Cn1nnc(-c2ccccc2)n1)Nc1cccc(S(=O)(=O)N2CCCC2)c1 the results were HT1080-NT tox inactive, HT1080 IDH1KD tx inactive, DT40 TDP1 CPT 18µM, HepG2 viability inactive, TGFb SMAD3 inh inconclusive and DT40 TDP1 no CPT 21µM.
`NNC(=O)c1ccc(Cn2cc(Br)cn2)o1` gave HT1080-NT tox inactive, HT1080 IDH1KD tx inactive, DT40 TDP1 CPT inactive, HepG2 viability inactive, TGFb SMAD3 inh inactive and DT40 TDP1 no CPT inactive.
Cc1ccc(-c2cc(C(=O)N/N=C/c3ccc([N+](=O)[O-])o3)c3ccccc3n2)o1 was read as HT1080-NT tox inconclusive, HT1080 IDH1KD tx inconclusive, DT40 TDP1 CPT 18.4µM, HepG2 viability 11.2µM, TGFb SMAD3 inh 14.1µM and DT40 TDP1 no CPT 13µM.
O=C(O)CNc1nc(-c2ccccc2)nc2ccccc12 was read as HT1080-NT tox inactive, HT1080 IDH1KD tx inactive, DT40 TDP1 CPT inactive, HepG2 viability inactive, TGFb SMAD3 inh inactive and DT40 TDP1 no CPT inactive.
`O=C(NC1CCCCC1)C(c1ccccc1)N(Cc1ccco1)C(=O)Cn1cnc2ccccc21` (centres undefined) gave HT1080-NT tox inactive, HT1080 IDH1KD tx inactive, DT40 TDP1 CPT 23µM, HepG2 viability inactive, TGFb SMAD3 inh inconclusive and DT40 TDP1 no CPT 23µM.
COc1ccc(-c2cc(C(=O)Nc3c(C)nn(Cc4ccccc4Cl)c3C)no2)cc1OC was read as HT1080-NT tox inactive, HT1080 IDH1KD tx inactive, DT40 TDP1 CPT inconclusive, HepG2 viability inactive, TGFb SMAD3 inh inactive and DT40 TDP1 no CPT inconclusive.
For COc1ccc(C2C(Oc3ccccc3C)C(=O)N2Cc2ccc(F)cc2)cc1OC (centres undefined) the results were HT1080-NT tox inactive, HT1080 IDH1KD tx inactive, DT40 TDP1 CPT inconclusive, HepG2 viability inactive, TGFb SMAD3 inh inactive and DT40 TDP1 no CPT inconclusive.
`COc1ccccc1NC(=O)c1ccc2[nH]c(C)c(C)c2c1` gave HT1080-NT tox inactive, HT1080 IDH1KD tx inactive, DT40 TDP1 CPT inconclusive, HepG2 viability inactive, TGFb SMAD3 inh inactive and DT40 TDP1 no CPT inconclusive.
For CC(C)CCNC(=S)Nc1ccc(Br)cc1 the results were HT1080-NT tox inactive, HT1080 IDH1KD tx inactive, DT40 TDP1 CPT inconclusive, HepG2 viability inactive, TGFb SMAD3 inh inconclusive and DT40 TDP1 no CPT 16µM.
O=C(NCc1ccncc1)C1Cc2c(-c3ccccc3Oc3ccccc3)ccnc2O1 (centres undefined) was read as HT1080-NT tox inconclusive, HT1080 IDH1KD tx inactive, DT40 TDP1 CPT 13µM, HepG2 viability inactive, TGFb SMAD3 inh 14µM and DT40 TDP1 no CPT 16µM.
Screening CCOc1ccc(S(=O)(=O)NCc2ccccc2OC)cc1 returned HT1080-NT tox inactive, HT1080 IDH1KD tx inactive, DT40 TDP1 CPT inactive, HepG2 viability inactive, TGFb SMAD3 inh inactive and DT40 TDP1 no CPT inactive.
For COc1ccccc1N1CCN(CC(O)c2c(C)[nH]c3ccccc23)CC1 (centres undefined) the results were HT1080-NT tox inactive, HT1080 IDH1KD tx inactive, DT40 TDP1 CPT inconclusive, HepG2 viability inactive, TGFb SMAD3 inh inactive and DT40 TDP1 no CPT 16µM.
`Cc1cccc(NC(=O)CC2C(=O)NC3CCCCC3N2C(=O)c2ccccc2Cl)c1` (centres undefined) gave HT1080-NT tox inactive, HT1080 IDH1KD tx inactive, DT40 TDP1 CPT inactive, HepG2 viability inactive, TGFb SMAD3 inh inactive and DT40 TDP1 no CPT inactive.
C#CCN(C[C@H]1[C@H](OC(=O)NCCCCCC)[C@H](OC(=O)NCCCCCC)C[C@@H](C(=O)OC)[C@H]1C(=O)OC)S(=O)(=O)c1ccc(C)cc1 was read as HT1080-NT tox inactive, HT1080 IDH1KD tx inactive, DT40 TDP1 CPT 4.1µM, HepG2 viability inactive, TGFb SMAD3 inh inconclusive and DT40 TDP1 no CPT 5.8µM.
Screening CCOC(=O)c1ccc(Nc2ncnc3c2cnn3C)cc1 returned HT1080-NT tox inactive, HT1080 IDH1KD tx inactive[9.24 µM], DT40 TDP1 CPT inconclusive, HepG2 viability inactive, TGFb SMAD3 inh inactive and DT40 TDP1 no CPT inconclusive.
For COc1cc2c(cc1OC)C(COc1ccccc1OC)N(C(=O)COc1ccc(Cl)cc1)CC2 (centres undefined) the results were DT40 TDP1 CPT 18.4µM, HepG2 viability inactive, TGFb SMAD3 inh inactive and DT40 TDP1 no CPT 23.1µM.
CCn1nc(C)cc1C(=O)NCC1CCC2(CCN(Cc3ccccc3F)CC2)O1 (centres undefined) was read as DT40 TDP1 CPT inactive[9.04 µM] and DT40 TDP1 no CPT inconclusive.
For COc1ccc2c(C=Nc3c(C)n(C)n(-c4ccccc4)c3=O)c(O)n(Cc3ccco3)c(=O)c2c1 the results were HT1080-NT tox inactive, HT1080 IDH1KD tx inactive, DT40 TDP1 CPT 18.4µM, HepG2 viability inactive, TGFb SMAD3 inh inactive and DT40 TDP1 no CPT inconclusive.
For O=C(c1cc(COc2ccc(F)cc2F)on1)N1CC2C[C@@H]3CC1C[C@H](C2)C3 the results were HT1080-NT tox inactive, HT1080 IDH1KD tx inactive, DT40 TDP1 CPT 6.5µM, HepG2 viability inactive, TGFb SMAD3 inh inconclusive and DT40 TDP1 no CPT 2.6µM.
Screening O=C(CN1C(=O)C(c2ccc(F)cc2)=NC12CCCCCC2)Nc1ccccc1Cl returned DT40 TDP1 CPT inconclusive, HepG2 viability inactive, TGFb SMAD3 inh inconclusive and DT40 TDP1 no CPT 23.1µM.
`COc1cc(/C=N/NC(=S)Nc2cccc(S(=O)(=O)N(C)C)c2)ccc1O` gave HT1080-NT tox inactive, HT1080 IDH1KD tx inactive, DT40 TDP1 CPT inconclusive, HepG2 viability inactive, TGFb SMAD3 inh inactive and DT40 TDP1 no CPT 18µM.
`COc1ccc(OC)c(N(CC(=O)NCc2ccccc2)S(=O)(=O)c2ccc(OC)c(OC)c2)c1` gave HT1080-NT tox inactive, HT1080 IDH1KD tx inactive, DT40 TDP1 CPT 20.6µM, HepG2 viability inactive, TGFb SMAD3 inh inactive and DT40 TDP1 no CPT inconclusive.
`O=C1c2[nH]nc(-c3ccc(Br)cc3)c2C(c2cccc(O)c2)N1c1ccc(Cl)cc1` (centres undefined) gave DT40 TDP1 CPT inconclusive, HepG2 viability 14µM, TGFb SMAD3 inh 7.1µM and DT40 TDP1 no CPT 23µM.
